# Results as given in PubChem BioAssay.
# Active and inactive are the calls of the source.
# Assay: viability profiling in MM1S myeloma cells – cell-based, resazurin fluorescence, basal, 24 h, PK04 Diversity Set, profiling panel (AID 1174);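 note: MM1S multiple myeloma cell line; test concentration not given here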
# Details: higher = more signal, called active from +8 up or from −8 down
row,Structure (SMILES),z-score
1,O=C1OCC=C[C@H]2OC34C=CCN(CCN5CCOCC5)C(=O)[C@H]3N(CCCO)C(=O)[C@@H]4[C@@H]12 (some centres not stated),-1.4 (inactive)
2,[N-]=[N+]=Nc1ccccc1C[C@@]1(C(=O)NCCN2CCOCC2)N=C(c2ccc(OCCCO)cc2)O[C@@H]1c1ccccc1,-0.599 (inactive)
3,COc1ccc(C(=O)Nc2ccc(CN3C(=O)[C@@]4(O[C@@H](CCO)[C@H]([Si](C)(C)c5ccc(OC)cc5)[C@H]4C)c4ccccc43)cc2)cc1,-9.13 (active)
4,CC(C)(C)OC(=O)CC[C@@]1(C(N)=O)N=C(c2ccc(OCCCO)cc2)O[C@@H]1c1ccccc1,-0.121 (inactive)
5,COc1ccc(C(=O)Nc2ccc(CN3C(=O)[C@@]4(O[C@@H](CC(=O)N5CCC[C@H]5CO)[C@H]([Si](C)(C)c5ccc(OC)cc5)[C@H]4C)c4ccccc43)cc2)cc1,-0.675 (inactive)
6,CN1C(=O)C2C=CC(C(O)C3CCCCC3)N(Nc3ccc([N+](=O)[O-])cc3[N+](=O)[O-])C2C1=O (configuration not stated),-0.778 (inactive)
7,CN1C(=O)C2C=CC(C(O)Cc3ccccc3)N(Nc3ccccc3)C2C1=O (configuration not stated),-0.808 (inactive)
8,COc1ccc(CCNC(=O)[C@@]2(Sc3ccc(C)cc3)CC(=O)N(C3CCCCC3)[C@@H]2c2ccc(CO)cc2I)cc1,0.175 (inactive)
9,O=C1OCCC/C=C\[C@H]2OC34C=CCN(CCN5CCOCC5)C(=O)[C@H]3N(CCCO)C(=O)[C@@H]4C12 (some centres not stated),-0.146 (inactive)
10,C=CCC(OC(C)=O)[C@@H]1[C@@H](N(Cc2ccc(-c3ccccc3)cc2)C(=O)Cc2ccc(F)cc2)c2cc(OCCCO)ccc2N1C(=O)c1ccc(-c2ccccc2)cc1 (some centres not stated),1.4 (inactive)
11,O=C(c1ccccc1)N1Cc2ccccc2[C@@H]2OC(c3ccc(OCCCO)cc3)=N[C@]2(Cc2ccccc2)C1=O,-1.79 (inactive)
12,COC(=O)C(CC#Cc1ccc2c(c1)[C@]1(C(=O)N2)[C@H](C(=O)O)[C@H]2C(=O)O[C@H](c3ccccc3)[C@H](c3ccccc3)N2[C@@H]1c1ccc(O)cc1)C(=O)OC,0.395 (inactive)
13,O=C1NCC(=O)N2[C@@H]1C[C@@H](C(=O)O)[C@H]2c1cccc(OCCO)c1,-0.159 (inactive)
14,C=CCNC(=O)[C@@H]1[C@H]2C(=O)O[C@H](c3ccccc3)[C@H](c3ccccc3)N2[C@H](c2ccc(OCCO)cc2)[C@@]12C(=O)Nc1ccc(C#CCCO)cc12,-0.185 (inactive)
15,C=C(/C(=C/C[C@@H](OC(C)=O)c1ccc(OCCO)cc1)c1cnc2ccccc2c1)C(C)C,-0.318 (inactive)
16,CN(C)C(=O)[C@]1(Cc2ccccc2N=[N+]=[N-])N=C(c2ccc(OCCCO)cc2)O[C@@H]1c1ccccc1,-0.597 (inactive)
17,COc1ccc(CCN2C(=O)[C@@]3(c4ccc([N+](=O)[O-])cc4)CC(=O)N(C4CCCCC4)[C@@H]3c3ccc(CO)cc32)cc1,-0.672 (inactive)
18,C[N+](C)(C)CCCCNC(=O)[C@H]1C[C@H]2C(=O)N[C@@H](Cc3ccccc3)C(=O)N2[C@H]1c1ccc(O)cc1,-0.0345 (inactive)
19,O=C1O[C@H](c2ccccc2)[C@H](c2ccccc2)N2[C@H]1[C@@H](C(=O)N1CCN(c3ncccn3)CC1)[C@]1(C(=O)Nc3ccc(C#CC4=CCCCC4)cc31)[C@H]2c1ccc(O)cc1,0.0054 (inactive)
20,COC(=O)[C@@]1(Cc2ccccc2)[C@H]2c3cc(C(=O)N(C)C)n(CCSCCO)c3C[C@H]2CN1C(=O)c1ccccc1,-0.345 (inactive)
21,CC(C)OC(=O)C=C1C[C@@H](c2ccccc2C(F)(F)F)O[C@@H](c2ccccc2C(F)(F)F)O1,0.493 (inactive)
22,COCCCNC(=O)[C@@]1(Cc2ccccc2)N=C(c2ccc(OCCCO)cc2)O[C@H]1c1ccccc1,-0.0938 (inactive)
23,CCCCC=C[C@@H](NC(=O)Oc1cccc(C(F)(F)F)c1)c1ccccc1,-2.06 (inactive)
24,O=C1C2C=CC(C(O)C(c3ccccc3)c3ccccc3)N(n3cnnc3)C2C(=O)N1Cc1ccccc1 (configuration not stated),-1.15 (inactive)
25,Cc1ccc(S[C@]2(C(=O)NCC(C)C)CC(=O)N(Cc3cc(C(F)(F)F)cc(C(F)(F)F)c3)[C@@H]2c2ccc(CO)cc2I)cc1,-2.99 (inactive)
26,COc1cc2c(cc1O)C(C1CC1)N(Cc1cc3c(cc1Br)OCO3)CC2 (configuration not stated),-3.63 (inactive)
27,CCCCC(=C=CC[C@@H](O)c1ccccc1OCCO)CCO,0.684 (inactive)
